Screening results (PubChem BioAssay)
Only some compounds are listed: those with a hit (about 15% of all), similar ones and a draw of the others.
ELG1 repair inh: qHTS screen for small molecules that inhibit ELG1-dependent DNA repair in human embryonic kidney (HEK293T) cells expressing luciferase-tagged ELG1; 330,000 compounds, 2.3% hits; Potency, µM (titrated, usually from 46.1 µM), for inactives: at the top dose activity change, negative = inhibition, usual class: inhibitors; HEK293T ELG1-luciferase reporter, luminescence, 16 h; DNA damage induced by 5-fluorouridine; AID 504467, 2011; further: nearly all actives have a fitted effect of over 55% in size
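HEK293T cells expressing luciferase-tagged ELG1 (2,000/well) received 5-Fluorouridine plus compound or DMSO for 16 hr at 37 °C. Luciferase was read by ONE-Glo luminescence after 30 min at room temperature.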
TDP1 cell noCPT: qHTS for Inhibitors of human tyrosyl-DNA phosphodiesterase 1 (TDP1): qHTS in cells in absence of CPT; AID 686978, 2013; DT40 Tdp1-/- hTDP1 cells, no CPT, ATP luminescence, 48 h; Potency, µM (titrated, usually from 46.2 µM), inactives show at the highest dose activity change, negative = growth inhibition, most hits filed as inhibitors; 420,000 compounds, 15% hits; further: nearly all actives have a fitted effect of over 55% in size
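Stably hTDP1-transfected Tdp1-null chicken DT40 cells were treated with library compounds minus camptothecin and grown for at least 48 hr at 37 °C, after which cellular ATP was quantified by luminescence.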
RORgamma inh: qHTS for inhibitors of ROR gamma transcriptional activity; Nuclear receptor ROR-gamma (Mus musculus), P51450; Drosophila S2 Gal4-RORgamma UAS-luciferase reporter, 20 h; Potency, µM (top dose mostly 53.6 µM), without a hit: top-dose activity change, negative = inhibition, most hits filed as inhibitors; 310,000 compounds, 5.4% hits; AID 2551, 2010; further: nearly all actives have a fitted effect of over 60% in size
Target sequence (P51450 whole entry, looked up, the tested form may be a part): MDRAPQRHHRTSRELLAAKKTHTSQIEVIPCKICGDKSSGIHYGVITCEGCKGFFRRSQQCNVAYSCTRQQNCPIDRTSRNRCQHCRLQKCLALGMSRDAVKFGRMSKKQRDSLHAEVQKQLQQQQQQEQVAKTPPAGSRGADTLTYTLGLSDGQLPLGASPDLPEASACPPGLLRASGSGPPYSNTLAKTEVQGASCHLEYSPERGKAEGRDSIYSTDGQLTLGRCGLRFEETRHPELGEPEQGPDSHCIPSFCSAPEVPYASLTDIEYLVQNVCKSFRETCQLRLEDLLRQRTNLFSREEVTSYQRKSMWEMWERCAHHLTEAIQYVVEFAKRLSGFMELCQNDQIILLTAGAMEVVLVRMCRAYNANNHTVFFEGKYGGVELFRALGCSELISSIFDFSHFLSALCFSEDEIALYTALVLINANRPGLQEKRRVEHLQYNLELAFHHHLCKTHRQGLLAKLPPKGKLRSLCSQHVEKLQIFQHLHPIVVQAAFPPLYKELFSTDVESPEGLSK
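A Gal4/UAS one-hybrid system in insect cells: metallothionein-promoter Gal4–ROR gamma fusion plus Photinus luciferase reporter. Copper sulfate 700 uM final, 20 hr ambient incubation, luminescent detection after 10 min with reagent.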
12-LOX inh: Primary qHTS assay for inhibitors of human arachidonate 12S-lipoxygenase (ALOX12): Round 2. Polyunsaturated fatty acid lipoxygenase ALOX12 (Homo sapiens), P18054. purified 12hLO, xylenol orange hydroperoxide absorbance. Potency, µM (highest dose often 108 µM), inactives show top-dose activity change, negative = inhibition, usual class: inhibitors. 580,000 compounds, 1.1% hits. AID 1671190, 2021
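Purified human 12hLO at 150 nM in 25 mM Hepes, 0.01% Triton X-100, pH 7.0, preincubated 15 min at room temperature with compound. Reaction started with 40 uM arachidonic acid, 30 min at room temperature. Hydroperoxide measured by Fe-xylenol orange, 573/405 nm absorbance ratio.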
Gal4-VP16 FLuc: VP16 counterscreen qHTS for inhibitors of ROR gamma transcriptional activity | Drosophila S2 Gal4-VP16 UAS-luciferase, luminescence, 20 h | Potency, µM (highest dose often 53.6 µM), for inactives: at the highest dose activity, negative = inhibition, most hits filed as inhibitors | 310,000 compounds, 3.5% hits | AID 2546, 2010;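 further: Gal4-VP16 expression switched on by copper sulfate through the metallothionein promoter; nearly all actives have a fitted effect of over 50% in size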
TDP1 cell CPT: qHTS for Inhibitors of human tyrosyl-DNA phosphodiesterase 1 (TDP1): qHTS in cells in presence of CPT; chicken DT40 Tdp1-/-;hTDP1 cells + 20 nM CPT, ATP luminescence, 48 h; Potency, µM (doses to about 46.2 µM), without a hit: at the top dose activity change, negative = growth inhibition, most hits filed as inhibitors; 420,000 compounds, 12% hits; AID 686979, 2013; further: nearly all actives have a fitted effect of over 55% in size
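Chicken DT40 Tdp1-/- cells complemented with human TDP1, 400 cells/well, exposed to compounds plus 20 nM camptothecin for at least 48 h at 37 C; viability read as ATP content by CellTiter-Glo luminescence.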
Starred values were filed as active, the others as inactive; ? = inconclusive; . = no result shown; [ ] = remark or other dose. The call rests on the fitted dose curve; in most records, active means well fitted curve in the direction sought with a large enough effect; inconclusive means small, poorly fitted or top-dose-only effect, or another doubt; inactive means no such curve, though single readings can be large; an effect the other way counts as inactive or inconclusive. On the % scale 0 is the no-effect control and ±100 the full control effect; potency means the concentration at half of the fitted maximal effect.

SMILES	ELG1 repair inh	TDP1 cell noCPT	RORgamma inh	12-LOX inh	Gal4-VP16 FLuc	TDP1 cell CPT
COC(=O)c1ccccc1NC(=O)N1CCc2c(sc3c2CCCC3)C1c1ccc(F)cc1 (stereo not drawn)	.	-28.5%	.	-5.0%	.	-27.4%
O=C(NCC1CC1)C1Cc2c(-c3ccc(Cl)cc3)ccnc2O1 (stereo not drawn)	.	?	.	-18.5%	.	?
Cc1ccc(NC(=O)CN2CCCC2c2cccn2C)c(Br)c1 (stereo not drawn)	?	14.6µM*	.	-5.3%	.	?
COc1cc(CC(=O)NC(c2ccccc2)c2ccccc2)cc(OC)c1OC	1.1%	13µM*	18.2%	12.7%	-0.1%	14.6µM*
CCOC(=O)C1=CC[C@@H](c2ccco2)N(S(=O)(=O)c2ccc(C)cc2)[C@H]1C(=O)OCC	2.2%	18.4µM*	.	-22.2%	.	?
CSc1cccc(NC(=O)c2cc(S(=O)(=O)N3CCc4ccccc43)cn2C)c1	?	25.9µM*	40.4%	4.2%	2.5%	14.6µM*
CC1CN(CCOCCSc2ccc(Cl)cc2)CC(C)O1 (stereo not drawn)	-6.6%	?	-7.2%[1.91 µM]	?	19.6%	-20.6%
Cc1nc2cc(NC(=O)c3cccc(S(=O)(=O)Nc4cccc(Cl)c4)c3)ccc2o1	.	.	.	-21.7%	.	.
CCCN1C(=O)/C(=C/c2nc3ccccc3c(=O)[nH]2)c2cc(C)ccc21	20.6%	8.2µM*	19.3%	-12.5%	-13.9%	20.6µM*
CC(C)NC(=O)N(C)C[C@H]1OCCCC[C@@H](C)Oc2ccc(NC(=O)C3CCCCC3)cc2C(=O)N([C@H](C)CO)C[C@@H]1C	.	11.6µM*	.	?	.	?
Cc1ccc(C2CCN(C(=S)NC(C)(C)C)C2)cc1 (stereo not drawn)	?	?	?	12.9%	-5.7%	?
Fc1ccc(F)c(NC(=S)NCCc2ccccc2)c1	-4.4%	16.4µM*	4.47µM*	-29.1%	?	16.4µM*
CC(C)(C)c1cc(CCC(=O)NNC(=S)NC(=O)c2ccccc2)cc(C(C)(C)C)c1O	16.5%	3.66µM*	11.2µM*	.	12.6µM*	4.11µM*
NC(=O)CCn1c2ccccc2c2ccccc21	-13.7%	-2.1%	10.2%	-1.0%	-3.4%	4.1%
Cc1cc(C)c(NC(=O)CC2(C(=O)O)CCCC2)c(C)c1	.	.	.	7.8%	.	.
Cc1ccc(C)c(N(CC(=O)NC2CCCC2)S(=O)(=O)c2ccccc2)c1	?	8.2µM*	-10.0%	-0.7%	-18.8%	11.6µM*
Cc1ccnc(N/N=C/c2ccccc2)n1	?	-21.1%	?	-6.0%	?	12.4%
CCOc1ccc(C(=O)NCC(c2ccc(Cl)cc2)N2CCCCC2)cc1 (stereo not drawn)	.	9.2µM*	.	9.3%	.	7.31µM*
CC1=C[C@@H](CNC(=O)CC(C)(C)CC(=O)O)[C@H](C(C)C)C[C@H]1Cc1nc2ccccc2[nH]1	.	.	.	14.0%	.	.
CC(=O)Oc1c(-c2ccc(NC(=O)c3cccs3)cc2)c(-c2cccc(F)c2)nn1-c1ccccc1	.	.	.	3.8%	.	.
CCCCNc1nc(-c2ccc3c(c2)CC(=O)N3)cs1	.	.	.	31.6µM*	.	.
Cc1ccc(C(=O)N(Cc2cccs2)C2CC2)o1	.	.	.	-27.1%	.	.
Cc1cccc(C(=O)N[C@H](C(=O)Nc2ccc3c(c2)OCO3)C(C)C)c1	8.8%	-16.7%	.	-2.5%	.	-21.2%
CN1C(=O)c2ccccc2NC1c1cc2ccccc2[nH]c1=O (stereo not drawn)	.	.	.	7.08µM*	.	.
C(=C\c1ccccc1)/C=N/Nc1nc2ccccc2[nH]1	?	7.31µM*	3.16µM*	?	5.01µM*	7.31µM*
SMILES	ELG1 repair inh	TDP1 cell noCPT	RORgamma inh	12-LOX inh	Gal4-VP16 FLuc	TDP1 cell CPT
Cc1cc(C)cc(Cn2c3ccc(NC(=S)NC4CCCCC4)cc3c(=O)n2C)c1	.	?	.	-10.0%	.	23.1µM*
COCCCn1c(C)cnc1C1CCN(S(=O)(=O)Cc2ccccc2)C1 (stereo not drawn)	.	.	.	16.8%	.	.
Cc1ccsc1C(=O)C1CCCN(Cc2cc(F)ccc2-n2cccn2)C1 (stereo not drawn)	?	11.6µM*	-16.9%	45.3%	1.4%	9.2µM*
N/C(=N/OC(=O)c1ccccc1Cl)c1ncc([N+](=O)[O-])s1	?	8.2µM*	?	?	?	3.66µM*
COc1cc(-c2cc(-c3nnco3)c3ccccc3n2)cc(OC)c1OC	?	7.31µM*	-8.9%	0.0%	-3.7%	?
Cc1ccc(C(C(=O)NCc2ccco2)N(C(=O)CNC(=O)c2cccs2)c2c(C)cccc2C)cc1 (stereo not drawn)	17.0%	?	?	?	15.8µM*	?
CC(=O)Nc1ccc(CN[C@@H]2CO[C@H](CNS(C)(=O)=O)[C@H]2O)cc1	.	.	.	-0.4%[176 µM]	.	.
Cc1ccccc1C(=O)NCC(=O)c1ccccc1	.	-8.5%	.	?	.	1.6%
CCc1ccc(NC(=O)c2ccc(F)c(S(=O)(=O)N(CC)c3ccccc3)c2)cc1	?	8.2µM*	19.7%	-18.1%	-2.7%	?
Cc1ccc(CNC(=O)c2cccc(NC(=O)N3CCSc4ncccc43)c2)cc1	.	20.6µM*	.	-0.3%	.	?
CCCNC(=O)c1nn2c(C(F)(F)F)cc(-c3ccccc3)nc2c1Cl	2.2%	?	13.6%	24.0%	-2.1%	?
CCCCNc1c2c(nc3c(-c4ccccc4)c(C)nn13)CCC2	?	29.1µM*	-4.3%	2.7%	1.0%	20.6µM*
CCN1CCc2c(sc(NC(=O)c3ccc4ccccc4c3)c2C(N)=O)C1	?	.	?	14.9%	?	.
Cc1nn2c(=O)cc(COC(=O)c3cccc(NC(=O)c4cccs4)c3)nc2s1	.	11.6µM*	.	-26.8%	.	11.6µM*
O=C(CC1CCN(C(=O)C2CCC2)C1)NCc1ccccc1 (stereo not drawn)	.	.	.	30.7%	.	.
COc1ccc(CNC[C@H]2COCc3nc4cc(C(F)(F)F)ccc4n32)cn1	.	.	.	19.1%[176 µM]	.	.
CC(=O)N(C)c1ccc(NC(=O)Nc2ccc(Cl)cc2)cc1	.	18.4µM*	.	0.0%	.	?
